HTR5A inv ctr: HTR5A inverse agonists in luminescence cell assay, primary screen, counter-screen for OPRM1-OPRD1 heterodimer inverse agonist project, full-deck HTS. 5-hydroxytryptamine receptor 5A (Homo sapiens), P47898. HTR5A cell line, inverse agonism. inhibition, % at 9.3 µM. hit rate 0.083% among 340,000. AID 504634, 2011; in the data active = inhibition mostly above about 23%, no sharp cut-off; inactive = mostly below about 18%;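 also: 0% = cells with DMSO and 100% = no-cell wells with DMSO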
MOR-DOR inv ag: inverse agonists of MOR-DOR heterodimerization, primary screen, cell-based, luminescence | Mu-type opioid receptor (Homo sapiens) + Delta-type opioid receptor (Homo sapiens), … | inhibition, % at 9.3 µM | cell-based MOR-DOR heterodimer luminescence, inverse agonism | hit rate 0.21% among 340,000; in the data active = inhibition above about 22%, passing the limit was not always enough;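 also: 0% = cells with DMSO and 100% = wells without cells with DMSO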
Target sequence (P35372 whole entry, looked up): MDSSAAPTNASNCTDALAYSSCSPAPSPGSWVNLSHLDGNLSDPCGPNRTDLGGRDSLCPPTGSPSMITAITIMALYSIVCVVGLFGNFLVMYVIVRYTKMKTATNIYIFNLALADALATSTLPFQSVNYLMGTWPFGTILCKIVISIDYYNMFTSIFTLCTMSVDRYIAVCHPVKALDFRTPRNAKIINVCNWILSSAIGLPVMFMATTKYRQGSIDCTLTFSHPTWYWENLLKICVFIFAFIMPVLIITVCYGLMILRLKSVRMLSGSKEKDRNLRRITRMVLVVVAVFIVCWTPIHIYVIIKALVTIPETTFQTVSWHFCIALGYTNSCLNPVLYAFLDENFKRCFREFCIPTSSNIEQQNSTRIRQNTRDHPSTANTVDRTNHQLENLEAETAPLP
Target sequence (P41143 whole entry, looked up): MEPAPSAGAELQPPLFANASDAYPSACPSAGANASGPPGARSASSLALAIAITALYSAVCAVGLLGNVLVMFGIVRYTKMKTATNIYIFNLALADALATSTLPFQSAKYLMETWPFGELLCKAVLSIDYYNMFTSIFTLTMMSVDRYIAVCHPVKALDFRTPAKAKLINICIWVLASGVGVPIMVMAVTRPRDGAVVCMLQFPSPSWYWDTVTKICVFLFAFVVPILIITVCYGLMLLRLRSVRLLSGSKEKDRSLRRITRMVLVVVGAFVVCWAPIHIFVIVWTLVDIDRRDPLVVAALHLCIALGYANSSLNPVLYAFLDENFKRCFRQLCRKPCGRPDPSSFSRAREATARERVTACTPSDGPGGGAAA
OPRM1-OPRD1 ag: agonists of OPRM1-OPRD1 heterodimerization, primary screen, cell-based, luminescence. AID 504326, 2011. activation, % at 9.3 µM. cells. Mu-type opioid receptor (Homo sapiens) + Delta-type opioid receptor (Homo sapiens), …. hit rate 0.3% among 340,000; in the data active = activation above about 18%;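 also: 0% = vehicle-treated cells and 100% = reference agonist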
HTR5A ag: HTR5A agonists in luminescence cell assay, primary screen, counter-screen for OPRM1-OPRD1 heterodimer agonist project, full-deck HTS; 5-hydroxytryptamine receptor 5A (Homo sapiens), P47898; cell-based; activation, % at 9.3 µM; hit rate 0.61% among 340,000; AID 504692, 2011; in the data active = activation mostly above about 9.5%, no sharp cut-off; inactive = mostly below about 7.6%;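 also: 0% = cells with vehicle only and 100% = reference agonist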
MOR-DOR inv conf: inverse agonists of MOR-DOR heterodimerization, confirmation, cell-based, luminescence; shares compounds with MOR-DOR inv ag; inhibition, % at 9.3 µM; cells expressing OPRM1/OPRD1 heterodimer; AID 504900, 2011; hit rate 20% among 580; in the data active = inhibition above about 32%;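 also: 0% = cells with DMSO and 100% = wells lacking cells with DMSO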
HTR5A inv count: HTR5A inverse agonists, counter-screen for OPRM1-OPRD1 inverse agonist project, cell-based, luminescence; shares compounds with MOR-DOR inv ag; HTR5A-expressing cells, inverse agonism; inhibition, % at 9.3 µM; 580 tested, under 10 active; AID 504914, 2011; call rule not given here;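 also: 0% = cells with DMSO and 100% = no-cell wells with DMSO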
Numbers without * were called inactive; i = inactive; . = no result shown. Most compounds without a hit are left out; they make up all but 1.1% or so of the library.

SMILES	HTR5A inv ctr	MOR-DOR inv ag	OPRM1-OPRD1 ag	HTR5A ag	MOR-DOR inv conf	HTR5A inv count
NNc1nc(-c2ccccc2)cc(-c2ccc(Br)cc2)n1	-18	70*	-14	-11	78*	25
O=C(CC1(O)C(=O)N(Cc2ccccc2)c2ccccc21)c1ccncc1 (stereo not given)	22	40*	-8	-9	-152	-117
Cc1cc(C)c(OCCNCc2ccccc2)c(C)c1	6	-7	2	-2	.	.
CCN(CC)c1c([N+](=O)[O-])c(=O)n(C)c2ccccc12	-5	-5	1	2	.	.
COc1ccccc1NCC(=O)c1ccc(C)c(C)c1	-17	31*	-6	-3	-13	-7
COc1ccc(-c2nc(-c3cccs3)c(-c3cccs3)[nH]2)cc1OC	7	30*	-5	0	i	4
COc1ccc(NC(=S)Nc2nc(CC(=O)Nc3ccccc3OC)cs2)cc1	26	36*	-7	-1	-11	11
COc1ccc(NC(=O)c2nc(S(=O)(=O)Cc3cccc(C)c3)ncc2Cl)c(OC)c1	3	35*	-7	3	-338	-20
CN(C)CC1CC/C(=C\c2ccc(O)cc2)C1=O (stereo not given)	24	41*	-9	-6	i	-26
CC(=O)Nc1ccccc1C(=O)C(=O)O	7	37*	-7	-3	-6	-4
COc1cc(CN(C)C(=O)C2CCN(S(=O)(=O)c3cccs3)CC2)ccc1OC(F)F	6	15	-3	-2	.	.
O=C(OCC(=O)c1ccc(Cl)cc1Cl)c1ccccn1	-4	50*	-12	1	i	-71
COc1cccc(C(=O)COc2ccc3c(C)cc(=O)oc3c2)c1	15	-5	1	-4	.	.
O=C(NCCNC(=O)c1cc(Cl)ccc1Cl)c1cnccn1	-18	8	-1	1	.	.
COc1ccc(S(=O)(=O)N2CCC(C(=O)NCCCc3ccccc3)CC2)cc1	-6	6	-1	-4	.	.
Cn1cnc([N+](=O)[O-])c1S(=O)(=O)c1cccc(Cl)c1	16	29*	-4	-3	-20	-90
Cc1ccc(C(=O)COC(=O)CN2C(=O)C3C4C=CC(C4)C3C2=O)cc1[N+](=O)[O-] (stereo not given)	12	38*	-5	-4	-70	-15
Cc1cccc2c1NC(=O)C2=Nc1ccc(Cl)cc1	2	55*	-11	-5	45*	17
CCCNC(=O)C1CCC(CNS(=O)(=O)c2ccc3c(c2)CC(C)N3C(C)=O)CC1 (stereo not given)	13	19	-3	-2	.	.
Cc1ccc(NC(=S)NNC(=S)Nc2cccc(C(F)(F)F)c2)cc1	-25	-5	1	0	.	.
CCN(CC)S(=O)(=O)c1ccc2c(c1)oc(=O)n2CC(=O)NC1CCCCC1	15	15	-3	-1	.	.
Cc1nc2c3ccccc3n(CC(=O)c3ccc(F)cc3)c(=O)n2n1	24	31*	-6	-8	i	-19
O=C(CN1C(=O)C2C3C=CC(C3)C2C1=O)OCC(=O)c1ccc(Cl)c([N+](=O)[O-])c1 (stereo not given)	21	78*	-14	-8	84*	19
Cc1ccc(C(=O)COC(=O)CCN2C(=O)C3C4CCC(C4)C3C2=O)cc1[N+](=O)[O-] (stereo not given)	21	55*	-10	-6	48*	21
O=C(CCN1C(=O)C2C3CCC(C3)C2C1=O)OCC(=O)c1cccc([N+](=O)[O-])c1 (stereo not given)	14	62*	-12	0	-8	7
SMILES	HTR5A inv ctr	MOR-DOR inv ag	OPRM1-OPRD1 ag	HTR5A ag	MOR-DOR inv conf	HTR5A inv count
Cc1cccc(-n2ccnc2CN2CCC(CO)(Cc3ccccc3)CC2)c1	-7	1	0	0	.	.
S=c1[nH]nc(CSCCOc2ccc(Cl)cc2Cl)o1	-22	23	-5	0	.	.
Cn1cnc([N+](=O)[O-])c1S(=O)(=O)Oc1ccccc1	21	40*	-8	-5	9	14
O=C(NNc1cc(Br)c(O)c(Br)c1)c1ccccc1	12	79*	-16	-9	75*	22
O=C(c1nc2ccccn2c1CNCCCn1cccn1)N1CCCC1	-18	12	-2	-2	.	.
Cc1cccc(C)c1NC(=O)C(NC=O)c1ccc(Cl)cc1 (stereo not given)	-14	33*	-7	5	3	2
COc1ccc(-c2nc(=S)c3c(n2Cc2cccnc2)CC(C)(C)OC3)cc1	-23	33*	-7	1	42*	5
CC(=O)c1ccc(NC(=O)CN2CCN(S(=O)(=O)c3ccc4ccccc4c3)CC2)cc1	-10	0	0	4	.	.
COc1ccc(C(C#N)=C2C=CC(=NO)C=C2)cc1	-2	48*	-10	1	-47	-35
Cc1cc(NC(=O)CSc2nc3c([nH]c4ccccc43)c(=O)n2-c2ccccc2F)no1	15	34*	-6	-3	12	15
COc1ccc(C)c(NC(=O)NCCc2cnc[nH]2)c1	1	1	0	0	.	.
COC(=O)c1ccc(Oc2nc(Nc3ccc(C)c(C)c3)nc(N(C)C)n2)cc1	0	-18	3	6	.	.
CCOC(=O)N1CCC(NC(=O)CCS(=O)(=O)c2ccc3c(c2)CCN3C(C)=O)CC1	-14	-1	0	0	.	.
Cc1ccc(NC(=O)OC(C)N2CCCCC2)cc1NC(=O)OC(C)N1CCCCC1 (stereo not given)	-12	-1	0	3	.	.
CCC1=C(OC(=O)N(CC)CC)N2C(=O)OC(=NCC(=O)OC)[C@]2(Cc2ccccc2)[C@H]2C1=CC[C@H]1C(=O)NC(=O)[C@H]12	-12	3	-1	1	.	.
Cc1cc(-n2nc3ccccc3n2)c(O)c([N+](=O)[O-])c1	5	26*	-5	7	-17	19
CNC(=S)NNC(=O)c1sc2cc(C(F)(F)F)cnc2c1-c1ccccn1	18	31*	-6	-7	4	4
O=C(CCC(=O)OCC(=O)c1ccc(Cl)cc1Cl)Nc1cccc2cccnc12	13	55*	-10	-7	-4	-14
COc1ccc(Cl)cc1NC(=O)C1CCCN(S(C)(=O)=O)C1 (stereo not given)	-14	12	-2	4	.	.
COc1ccc(N=C2C(=O)Nc3c(C)cccc32)cc1	25	62*	-11	-7	51*	24
OCCCN=C1CCCc2c1[nH]c1ccc(Cl)cc21	-11	2	0	5	.	.
O=CN1Cc2[nH]c3ccccc3c2N(c2ccc(Cl)cc2)C1=O	-8	44*	-9	3	16	-3
CCC(=O)Oc1ccc(C(=O)Nc2cccc(C(=O)NCC(C)C)c2)cc1	4	32*	-5	-1	-47	-10
